# SRC3 TRFRET art = TR-FRET detection interference compounds, artefact control for PPARgamma SRC-3 recruitment agonists, biochemical, TR-FRET ratio. TR-FRET artefact counter-screen, PPARgamma/SRC-3 format; active compounds read high. TR-FRET ratio at 8 µM. 0.39% of 99,000 active; in the data active = TR-FRET ratio above about 2000
# PPARg SRC-3 ag = PPARgamma agonists recruiting SRC-3 coactivator, primary screen, biochemical; Peroxisome proliferator-activated receptor gamma (Homo sapiens), P37231; activation, % at 8 µM; biochemical PPARgamma/SRC-3 coactivator recruitment assay; 0.26% of 200,000 active; in the data active = activation above about 23%;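 note: 0% = DMSO and 100% = reference agonist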
# Target sequence (P37231 whole entry, looked up): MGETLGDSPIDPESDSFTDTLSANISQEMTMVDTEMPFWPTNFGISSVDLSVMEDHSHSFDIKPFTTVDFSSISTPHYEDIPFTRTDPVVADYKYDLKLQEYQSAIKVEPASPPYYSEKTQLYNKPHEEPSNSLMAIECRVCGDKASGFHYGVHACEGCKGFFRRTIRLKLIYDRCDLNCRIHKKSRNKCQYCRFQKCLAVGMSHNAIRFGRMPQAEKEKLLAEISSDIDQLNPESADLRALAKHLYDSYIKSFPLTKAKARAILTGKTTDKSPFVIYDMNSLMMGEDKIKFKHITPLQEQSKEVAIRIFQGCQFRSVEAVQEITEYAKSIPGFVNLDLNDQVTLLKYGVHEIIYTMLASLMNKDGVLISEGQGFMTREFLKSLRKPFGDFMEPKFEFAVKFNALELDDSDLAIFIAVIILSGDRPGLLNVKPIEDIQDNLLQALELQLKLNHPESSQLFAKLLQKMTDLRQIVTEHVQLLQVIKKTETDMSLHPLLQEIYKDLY
# PPARg SRC2 recr = agonists of PPARg-SRC-2 recruitment, primary screen, biochemical, HTS | 0.34% of 200,000 active | activation, % at 8 µM | PPARgamma LBD-SRC-2 recruitment | Peroxisome proliferator-activated receptor gamma (Homo sapiens), P37231;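 note: 0% = vehicle and 100% = reference agonist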
# SRC1 TRFRET art = TR-FRET detection interference compounds, primary screen, artefact control for PPARgamma SRC-1 recruitment agonists, biochemical, TR-FRET emission ratio. AID 1051, 2008. TR-FRET ratio at 8 µM. 0.34% of 99,000 active. TR-FRET detection artefact counter-screen; active compounds read high; in the data active = TR-FRET ratio above about 2300
# PPARg SRC-1 ag = PPARgamma agonists recruiting SRC-1 coactivator, primary screen, biochemical; activation, % at 8 µM; PPARgamma-SRC-1 coactivator recruitment biochemical assay; 0.41% of 200,000 active; in the data active = activation above about 19%;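 note: 0% = DMSO and 100% = reference agonist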
# SRC2 TRFRET art = TR-FRET signal artefacts, primary screen, artefact control for PPARgamma SRC-2 agonist project, biochemical. AID 1049, 2008. 0.4% of 200,000 active. TR-FRET ratio at 8 µM. TR-FRET artefact counter-screen; active compounds read high; in the data active = TR-FRET ratio above about 2000
# PPARg SRC2 ag = agonists of PPARgamma SRC-2 coactivator recruitment, confirmation, biochemical, HTS | shares compounds with PPARg SRC-3 ag | biochemical SRC-2 recruitment by PPARgamma | activation, % at 8 µM | 52% of 790 active | AID 1297, 2008;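 note: 0% = vehicle alone and 100% = reference agonist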
# PPARg SRC1 ag = PPARgamma agonists recruiting SRC-1 coactivator, confirmation, biochemical; 43% of 790 active; shares compounds with PPARg SRC-3 ag; PPARgamma–SRC-1 coactivator recruitment biochemical assay; activation, % at 8 µM; in the data active = activation above about 20%;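 note: 0% = vehicle wells and 100% = reference agonist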
# PPARg SRC3 ag = PPARgamma-driven SRC-3 coactivator recruitment agonists, confirmation, biochemical. 29% of 790 active. biochemical PPARgamma-SRC-3 coactivator recruitment, agonist mode. shares compounds with PPARg SRC-3 ag. activation, % at 8 µM. AID 1301, 2008; in the data active = activation above about 24%;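 note: 0% = vehicle wells and 100% = reference agonist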
# * marks the source's active call; other numbers are inactive results; nt = no result given. In the library only some 0.9% were active in any assay of this set; here they are far more common. Cut-off read from the data, not from the text of the source, unless noted: active = activation above about 22%; inactive = the rest.
SMILES,SRC3 TRFRET art,PPARg SRC-3 ag,PPARg SRC2 recr,SRC1 TRFRET art,PPARg SRC-1 ag,SRC2 TRFRET art,PPARg SRC2 ag,PPARg SRC1 ag,PPARg SRC3 ag
CCc1ccc(C2CC(=O)N3CN(c4ccccc4)CSC3=C2C#N)cc1 (stereo unspecified),nt,16,9,nt,5,1752,nt,nt,nt
COc1cccc(C(=O)N=c2sc3cc(S(C)(=O)=O)ccc3n2C)c1,1660,16,19,1973,27*,1798,14,6,4
COc1cc(/C=C/C(=O)OCC(=O)Nc2ccc(C)cc2[N+](=O)[O-])ccc1O,1635,9,25*,2042,16,1465,12,8,8
O=C1C=C(c2cccs2)CC(c2cccs2)C1n1cnc([N+](=O)[O-])c1 (stereo unspecified),nt,26*,20,nt,12,1790,18,20*,12
CC12CCC(C(=O)N(CSC(=S)N/N=C\c3ccccc3O)C1=O)C2(C)C (stereo unspecified),nt,43*,30*,nt,18,1953,46*,43*,25*
Cc1cc(=O)[nH]c(SCC(=O)NCCC2=CCCCC2)n1,1569,0,2,1902,10,1525,nt,nt,nt
O=[N+]([O-])c1cc(-c2ccc(/C=N/c3nc4ccccn4c3-c3ccco3)o2)ccc1Cl,nt,27*,16,nt,16,1804,12,6,7
O=C(CSc1c2c(nc3ccccc13)CCC2)N1CCCC1,1706,2,0,2117,8,1536,nt,nt,nt
O=C(O)[C@H]1CCCC[C@H]1C(=O)Nc1ccc(Nc2ccccc2)cc1,nt,24,27*,nt,7,1526,11,6,7
O=C1c2ccccc2C(=O)c2c1ccc(C(=O)N1CCCCC1)c2NCCO,nt,21,5,nt,21*,1568,13,8,5
O=c1c2cnn(-c3ccccc3)c2nc(-c2ccco2)n1-c1ccccc1,nt,6,10,nt,-1,1611,nt,nt,nt
CCN(CC)CCN1C(=O)C(O)=C(C(=O)c2sc(C)nc2C)C1c1cccnc1 (stereo unspecified),nt,4,2,nt,-13,1457,nt,nt,nt
CC(C)OC(=O)CNc1n[nH]c(=S)[nH]c1=O,4653*,74*,129*,5153*,113*,4518*,106*,78*,71*
CN(C)c1ccc(N=C/C=C2/N(C)c3ccccc3C2(C)C)cc1,2085*,17,32*,2167,28*,2099*,13,12,8
Cc1cccc(CN2CCN(CC(=O)NCCCN3CCN(c4ccc(F)cc4)CC3)C2=O)c1,nt,5,15,nt,2,1486,nt,nt,nt
CCOc1ccc(Br)cc1C(=O)N/N=C/c1ccc([N+](=O)[O-])cc1,1542,3,12,1882,9,1653,nt,nt,nt
O=[N+]([O-])c1cc(Br)c(O)c(C=Nc2ccc(N3CCOCC3)cc2)c1,2532*,45*,64*,2849*,61*,2845*,11,16,9
COc1ccc(N2CCN(Cc3nc(N)nc(Nc4ccccc4OC)n3)CC2)cc1,nt,2,9,nt,2,1569,nt,nt,nt
CN(C)c1ccc(CN(C(=O)COc2ccc(Br)cc2)C2CCS(=O)(=O)C2)cc1 (stereo unspecified),nt,-8,1,nt,13,1438,nt,nt,nt
COC(=O)c1ccc(NC(=O)c2ccccc2-c2ccccc2C(=O)O)cc1,1510,1,2,1540,0,1477,nt,nt,nt
COc1cc(-c2nc3ccccc3s2)ccc1O,nt,31*,30*,nt,23*,2089*,30*,33*,23
CCOC(=O)Cc1nnc(NC(=O)c2cccc(OCC)c2)s1,nt,4,-6,nt,1,1642,nt,nt,nt
Cc1ccccc1-c1ccc(C=Nc2c(C)n(C)n(-c3ccccc3)c2=O)o1,nt,20,35*,nt,24*,2051*,24*,19,17
CSc1ncc(CO)n1Cc1ccccc1,1674,2,7,1791,6,1677,nt,nt,nt
O=C(Nc1cccnc1)c1sc(Nc2ccccc2F)nc1-c1ccccc1,3407*,31*,48*,3447*,50*,3029*,68*,50*,46*
SMILES,SRC3 TRFRET art,PPARg SRC-3 ag,PPARg SRC2 recr,SRC1 TRFRET art,PPARg SRC-1 ag,SRC2 TRFRET art,PPARg SRC2 ag,PPARg SRC1 ag,PPARg SRC3 ag
CCc1nc2ccc(C(=O)Nc3cccc(C(C)=O)c3)cc2nc1CC,1517,-4,-7,1697,-2,1617,nt,nt,nt
O=c1c(Cl)c(N2CCN(S(=O)(=O)c3ccc(F)cc3)CC2)cnn1-c1cccc(Cl)c1,nt,45*,5,nt,47*,1804,45*,39*,24*
Oc1c(Cl)cc(Cl)cc1CNc1ccc(Br)cn1,nt,-4,0,nt,2,1523,nt,nt,nt
O=C(NCCc1nc(-c2ccccc2)cs1)c1ccc(Br)cc1,1540,-1,2,1645,2,1549,nt,nt,nt
S=c1[nH]nc(-c2cccc(Br)c2)o1,nt,150*,108*,nt,94*,4187*,68*,48*,48*
COc1ccccc1CNC(=O)CCCOc1cc(=O)n(C)c2ccccc12,nt,9,8,nt,2,1525,nt,nt,nt
CCCc1[nH]nc2c1C(c1ccc(OCCN3CCOCC3)c(OC)c1)C(C#N)=C(N)O2 (stereo unspecified),1561,-1,2,1811,5,1424,nt,nt,nt
CSc1nc2sc3c(c2c(=O)[nH]1)CCCC3,nt,3,3,nt,0,1485,nt,nt,nt
CCOc1ccc2c(c1)nc(SCC(=O)c1ccc(Br)s1)n2C,nt,28*,29*,nt,20*,1968,35*,26*,25*
CN(C)CCN1C(=O)C(O)=C(C(=O)c2cc3ccccc3o2)C1c1cccc(Br)c1 (stereo unspecified),nt,58*,45*,nt,36*,2387*,38*,26*,26*
CCS(=O)(=O)Nc1ccc(-c2nnc(SCC(=O)c3ccc(NC(C)=O)c(OC)c3)o2)cc1,nt,57*,5,nt,31*,1680,8,-1,7
COc1ccc(CC2(C)OC(c3ccccc3)=NN2C(C)=O)cc1 (stereo unspecified),1473,-1,-7,1460,-9,1416,nt,nt,nt
COc1cc(OC)c(/C=N/n2c(C)nnc2C)c(OC)c1,1608,-3,-2,1711,6,1513,nt,nt,nt
